Source: PubChem BioAssay (NCI)
About 83,000 compounds went through this panel and 20% of them were active in at least one assay; those are over-represented in the sample as a whole.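 Testing used 96-well plates and a 48-hour single-concentration exposure. Example: -40 means 40% of the starting cells died.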 A number with no mark means an inactive call. Activity calls are given as the source filed them. How the source made its calls: active means growth percent below 10; inactive means the rest.

System: LOX IMVI melanoma
Assay: NCI-60 one-dose screen, 48 h (100 = growth as untreated, 0 = no growth, -100 = all killed)
Conditions: 10 µM unless noted

Compound	growth
Cn1cc(C(=O)NCCC(=N)N)cc1NC(=O)CN=C(N)N	97.5%
Nc1cccc2c(=S)c3ccccc3[nH]c12	88.5%
CCN1CCN(c2nc3ccccc3c3c(=O)c4cc(F)ccc4sc23)CC1	60.9%
Cc1ccc(N(CSc2ccc(Cl)cc2)CSc2ccc(Cl)cc2)cc1	-10.1% (active)
O=C1C(Cl)=C(NCCCN2CCOCC2)C(=O)c2ccccc21	54.2%
O=[N+]([O-])c1ccc(O)c2ncccc12	46.8%
O=C(Nc1ccccc1)Oc1cccc2cccnc12	61%
Cc1ccc(C)c2c1sc1nc3nc4sc5ccccc5n4c(=N)c3c(=O)n12	92.6%
O=C(c1ccccc1)C(Br)C(Br)c1cccc([N+](=O)[O-])c1 (centres undefined)	-79.4% (active)
COc1cc(/C=C2\C(=O)Nc3ccccc32)cc(OC)c1O	36.5%
O=c1ccc2ccccc2o1	109%
Cc1nc(-c2ccccc2)cc2c(O)c(C(=O)N/N=C/Cc3ccccc3)[nH]c(=O)c12	95.7%
CN1CCc2cccc3c2C1Cc1ccc(O)c(O)c1-3 (centres undefined)	67.8%
COc1cccc(C2C3=C(COC3=O)N(CCO)c3cc4c(cc32)CCC4)c1 (centres undefined)	14.8%
COc1cc(CNCCCN2C(=O)c3ccc4c5c(ccc(c35)C2=O)C(=O)N(CCCNCc2cc(OC)c(OC)c(OC)c2)C4=O)cc(OC)c1OC	-85.6% (active)
O=C1C=CC(=O)N1CCCCCCCCCCN1C(=O)C=CC1=O	42.9%
CCCCC/C=C\C/C=C/CCCCCCCCNC(=O)Nc1ccc([N+](=O)[O-])cc1	17.4%
Clc1ccc(C2=NN(c3ccccc3)[C@H](c3cn(-c4ccccc4)nc3-c3ccccc3)C2)cc1	96.4%
OB(O)c1ccccc1	101%
COc1cccc2c(=O)c3c(sc12)c(NCCN(C)C)nc1ccccc13	-2.57% (active)
O=C(N/N=C/c1ccc(F)cc1)c1[nH]c2ccc(I)cc2c1-c1ccccc1	25.8%
COc1ccc(-c2nc3sc(C)cn3c2/C=C/C(=O)c2cc(OC)c(OC)c(OC)c2)cc1	48.8%

System: SK-MEL-28 melanoma
Assay: as above
Conditions: 10 µM unless noted

Compound	growth
COc1ccc(Sc2ccc3[nH]c(=O)nc(N)c3c2)cc1	104%
CCN1C(=O)C2(Nc3ccccc3S2)c2cc(C)ccc21 (centres undefined)	105%
CCOC(=O)c1cn2c3c(cc(F)cc3c1=O)C(CC)c1ccccc1C2 (centres undefined)	98.9%
Cc1nn(CC(=O)O)c2c1C(=O)CC(C)(C)C2	105%
O=C1/C(=C/c2ccc(Oc3ccccc3)cc2)N=C(c2ccccc2)N1CCc1cccs1	94%
COc1cccc(C2C3=C(COC3=O)N(CCO)c3cc4c(cc32)OCO4)c1 (centres undefined)	50.5%
COc1ccc2c(c1)c(=O)oc1c(C)c(OCC(C)=O)ccc12	106%
CC1=C(C/C=C(\C)CCC[C@H](C)CCC[C@H](C)CCCC(C)C)C(=O)c2ccccc2C1=O	128%
O=S(=O)(OCCO)c1ccccc1	110%
COc1ccc(-c2nc3sccn3c2/C=C/C(=O)c2cc(OC)c(OC)c(OC)c2)cc1OC	53.2%
Cc1nc(NN)c([N+](=O)[O-])c(NN)n1	108%
COc1cc(/C=C2\C(=O)N(c3c(Cl)cccc3Cl)c3ccccc32)cc(OC)c1O	58.8%
COc1cc(C2C3=C(COC3=O)N(CCO)c3cc4c(cc32)OCO4)cc(OC)c1O (centres undefined)	59.5%
COc1ccccc1CNCCCCCCCCCCCCN1C(=O)c2ccc3c4c(ccc(c24)C1=O)C(=O)N(CCCCCCCCCCCCNCc1ccccc1OC)C3=O	81.1%
CCCCCCCCCCCCCCCC[N+]1(C)CCOCC1	86%
Cn1cc(C(=O)NCCC(=N)N)cc1NC(=O)CN=C(N)N	92.6%
Nc1cccc2c(=S)c3ccccc3[nH]c12	114%
CCN1CCN(c2nc3ccccc3c3c(=O)c4cc(F)ccc4sc23)CC1	78.2%
Cc1ccc(N(CSc2ccc(Cl)cc2)CSc2ccc(Cl)cc2)cc1	102%

Compound	growth
O=C1C(Cl)=C(NCCCN2CCOCC2)C(=O)c2ccccc21	104%
O=[N+]([O-])c1ccc(O)c2ncccc12	81.7%
O=C(Nc1ccccc1)Oc1cccc2cccnc12	97.6%
Cc1ccc(C)c2c1sc1nc3nc4sc5ccccc5n4c(=N)c3c(=O)n12	110%
O=C(c1ccccc1)C(Br)C(Br)c1cccc([N+](=O)[O-])c1 (centres undefined)	63.6%
COc1cc(/C=C2\C(=O)Nc3ccccc32)cc(OC)c1O	90.3%
O=c1ccc2ccccc2o1	108%
Cc1nc(-c2ccccc2)cc2c(O)c(C(=O)N/N=C/Cc3ccccc3)[nH]c(=O)c12	115%
CN1CCc2cccc3c2C1Cc1ccc(O)c(O)c1-3 (centres undefined)	115%
COc1cccc(C2C3=C(COC3=O)N(CCO)c3cc4c(cc32)CCC4)c1 (centres undefined)	46.8%
COc1cc(CNCCCN2C(=O)c3ccc4c5c(ccc(c35)C2=O)C(=O)N(CCCNCc2cc(OC)c(OC)c(OC)c2)C4=O)cc(OC)c1OC	-91.7% (active)
O=C1C=CC(=O)N1CCCCCCCCCCN1C(=O)C=CC1=O	97%
CCCCC/C=C\C/C=C/CCCCCCCCNC(=O)Nc1ccc([N+](=O)[O-])cc1	106%
Clc1ccc(C2=NN(c3ccccc3)[C@H](c3cn(-c4ccccc4)nc3-c3ccccc3)C2)cc1	110%
OB(O)c1ccccc1	117%
COc1cccc2c(=O)c3c(sc12)c(NCCN(C)C)nc1ccccc13	43.9%
O=C(N/N=C/c1ccc(F)cc1)c1[nH]c2ccc(I)cc2c1-c1ccccc1	67.9%
COc1ccc(-c2nc3sc(C)cn3c2/C=C/C(=O)c2cc(OC)c(OC)c(OC)c2)cc1	41.4%
